Assay [1] can be described thus: qHTS assay to identify small molecule antagonists of the thyroid receptor (TR) signaling pathway (AID 743065). Note: nearly all actives have a fitted effect of over 55% in size. Note: potency is the fitted concentration of half-maximal effect. In short, it runs like this:
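Antagonism measured as loss of luciferase signal in GH3 cells stably carrying a TRE-luciferase reporter, co-treated with compound and T3 (1 nM final) for 23.5 h at 37 C. Viability was read in the same well by CellTiter-Fluor.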
Background: Quantitative high-throughput screening tests each substance at several concentrations.

Assay [2] has as its system thyroid hormone receptor (rat, GH3 cells). The assay is described as follows: qHTS assay to identify small molecule agonists of the thyroid receptor (TR) signaling pathway (AID 743066; calls by dose curve).
The target of assay [3] is Estrogen receptor (Homo sapiens) (UniProt P03372). The assay is described as follows: qHTS assay to identify small molecule antagonists of the estrogen receptor alpha (ER-alpha) signaling pathway (AID 743069; active = well fitted curve in the direction sought with a large enough effect in the signal ratio in the repeat runs, not every such curve was filed as active; the % refers to the signal ratio). In short, it runs like this: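 Fluorescence intensity from a beta-lactamase FRET substrate served as the read-out. Cells: HEK293 with stably integrated ER-alpha-UAS-bla reporter. Agonist 17beta-estradiol was co-added with compounds; incubation 18 hr at 37C, substrate 2 hr at room temperature.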

Assay [4] can be described thus: qHTS assay to identify small molecule antagonists of the estrogen receptor alpha (ER-alpha) signaling pathway - cell viability counter screen (AID 743074; calls by dose curve; note: nearly all actives have a fitted effect of over 45% in size).
For assay [5], the target named is Estrogen receptor (Homo sapiens) (UniProt P03372). Briefly: qHTS assay to identify small molecule agonists of the estrogen receptor alpha (ER-alpha) signaling pathway (AID 743075; calls by dose curve).
The target is the same in assay [6]. Briefly: qHTS assay to identify small molecule agonists of the estrogen receptor alpha (ER-alpha) signaling pathway using the BG1 cell line (AID 743079). Note: nearly all actives have a fitted effect of over 20% in size. Note: potency is the fitted concentration of half-maximal effect.
Assay [7] is described as follows: qHTS assay to identify small molecule antagonists of the estrogen receptor alpha (ER-alpha) signaling pathway using the BG1 cell line (AID 743080; calls by dose curve;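 note: BG1 cells stimulated with 17beta-estradiol alongside compound; series mostly up to about 70 µM; nearly all actives have a fitted effect of over 25% in size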). In short, it runs like this:
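BG1-Luc-4E2 cells (endogenous full-length ER-alpha, stable 4×ERE-luciferase) were starved 5 days in phenol-red-free medium with 10% charcoal-stripped FBS, plated 24 h, then given compound plus 17beta-estradiol for 21.5 h at 37 C; ONE-Glo luminescence read after 30 min.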

Assay [8] in a line: qHTS assay to identify small molecule antagonists of the estrogen receptor alpha (ER-alpha) signaling pathway using the BG1 cell line - cell viability counter screen (AID 743081).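 Note: compound given together with 17beta-estradiol as the ER stimulus; series mostly up to about 70 µM; nearly all actives have a fitted effect of over 45% in size.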
The nature of assay [9]: qHTS assay to identify aromatase inhibitors - cell viability counter screen (AID 743084).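 Note: cells stimulated with testosterone during compound exposure; nearly all actives have a fitted effect of over 55% in size.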
Assay [10] can be described thus: qHTS assay to identify small molecule that activate the aryl hydrocarbon receptor (AhR) signaling pathway - cell viability counter screen (AID 743086).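 Note: HepG2 liver cells carrying the AhR DRE luciferase reporter; series mostly up to about 70 µM; nearly all actives have a fitted effect of over 45% in size.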 In short, it runs like this:
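Cytotoxicity counter screen: CellTiter-Fluor signal (30 min, 37 C) in 4000 HepG2 cells/well carrying the DRE-luciferase reporter, following 24 h compound exposure at 37 C.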

Assay [11] deals with Peroxisome proliferator-activated receptor gamma (Homo sapiens) (UniProt P37231). The assay is described as follows: qHTS assay to identify small molecule agonists of the peroxisome proliferator-activated receptor gamma (PPARg) signaling pathway (AID 743094; active = well fitted activation curve with a large enough effect in the signal ratio in the repeat runs, not every such curve was filed as active; the % refers to the signal ratio). In short, it runs like this: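 Cell-based bla reporter, HEK293H background, PPARg-driven UAS. Pre-incubation 5 h, 37C, 5% CO2. Compound 17 h, 37C. Substrate 1 h RT; fluorescence.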

The nature of assay [12]: qHTS assay to identify small molecule antagonists of the peroxisome proliferator-activated receptor gamma (PPARg) signaling pathway - cell viability counter screen (AID 743194). Note: nearly all actives have a fitted effect of over 55% in size. In short, it runs like this: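 Viability was measured as CellTiter-Glo luminescence in GeneBLAzer PPARg UAS-bla HEK293H cells. These cells had been exposed 17 h at 37 C to compounds together with rosiglitazone at 50 nM final, with the beta-lactamase readout taken in the same wells.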

A short description of assay [13]: qHTS assay for small molecule agonists of the antioxidant response element (ARE) signaling pathway - cell viability counter screen (AID 743203; calls by dose curve; note: nearly all actives have a fitted effect of over 55% in size). In short, it runs like this: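 Measured in the same wells as the beta-lactamase ARE reporter, this read-out is CellTiter-Glo luminescence from HepG2 ARE-bla cells given compounds for 16 hrs.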
Assay [14] is described as follows: qHTS assay for small molecule activators of the heat shock response signaling pathway - cell viability counter screen (AID 743209). Note: nearly all actives have a fitted effect of over 50% in size. In short, it runs like this: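 Same-well multiplex: after 2.5 h room-temperature incubation with LiveBLAzer B/G substrate and fluorescence reading, CellTiter-Glo reagent was added to HSE-bla HeLa cells that had received compound for 5 h at 37 C; luminescence read after 30 min.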

A short description of assay [15]: qHTS assay for small molecule activators of the heat shock response signaling pathway (AID 743210; active = well fitted activation curve with a large enough effect in the signal ratio in the repeat runs, with a control signal flat, not every such curve was filed as active; the % refers to the signal ratio;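 note: HeLa cells with beta-lactamase reporter driven by heat shock elements; series mostly up to about 63 µM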). In short, it runs like this: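 Fluorescence from a cleaved B/G FRET substrate (2.5 h, room temp) reports HSE-driven beta-lactamase in HeLa cells treated 5 h at 37 C with DMSO-dissolved compounds.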
Assay [16] in a line: qHTS assay to identify small molecule agonists of the peroxisome proliferator-activated receptor delta (PPARd) signaling pathway - cell viability counter screen (AID 743211). Note: nearly all actives have a fitted effect of over 55% in size. In short, it runs like this:
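PPARd-bla HEK293H cells (UAS-beta-lactamase reporter) were treated with compounds for 17 h at 37 C. Viability was then read in the same wells by CellTiter-Glo luminescence after 30 min at room temperature.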

For a further assay, the target named is Aromatase (Homo sapiens) (UniProt P11511). The assay is described as follows: qHTS assay to identify aromatase inhibitors (AID 743083).
The target in assay [17] is Aryl hydrocarbon receptor (Homo sapiens) (UniProt P35869). The assay is described as follows: qHTS assay to identify small molecule that activate the aryl hydrocarbon receptor (AhR) signaling pathway (AID 743085).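 Note: HG2L7.5c1 human HepG2 liver cells with stably integrated DRE-driven firefly reporter; series mostly up to about 70 µM; nearly all actives have a fitted effect of over 15% in size.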 In short, it runs like this:
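HepG2 cells (HG2L7.5c1) stably carrying a firefly luciferase reporter driven by 20 dioxin responsive elements were exposed to compound for 24 h at 37C after a 5 h settling period; luminescence rise (ONE-Glo) indicated activation.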

Assay [18] can be described thus: qHTS assay for small molecule agonists of the antioxidant response element (ARE) signaling pathway (AID 743202; active = well fitted activation curve with a large enough effect in the signal ratio in the repeat runs, not every such curve was filed as active; the % refers to the signal ratio; note: potency is the fitted concentration of half-maximal effect). In short, it runs like this:
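Beta-lactamase reporter activity, read as fluorescence intensity, reflects ARE/Nrf2 pathway induction in HepG2 cells after 16 h compound exposure at 37 C; substrate loading was 2 h at room temperature.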

Assay [19] deals with Peroxisome proliferator-activated receptor gamma (Homo sapiens) (UniProt P37231). Briefly: qHTS assay to identify small molecule antagonists of the peroxisome proliferator-activated receptor gamma (PPARg) signaling pathway (AID 743191; calls by dose curve; note: series mostly up to about 63 µM; nearly all actives have a fitted effect of over 30% in size). In short, it runs like this: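 Beta-lactamase reporter under UAS control in HEK293H PPARg-bla cells; compound treatment 17 h at 37C. Read-out: fluorescence intensity after 1 h room-temperature incubation with LiveBLAzer B/G FRET substrate.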

SMILES strings stand for the structures. Values joined by “and” are separate entries in the source; they are usually repeats but may differ in a detail not shown here. Identical values can stand only once. Results filed as inconclusive are left out. Active and inactive are the calls of the source. Unless noted, calls come from the whole dose curve; as a rule, active = well fitted curve in the direction sought with a large enough effect in the repeat runs; inconclusive = weak or mixed curves; inactive = no such curve, though single readings can be large; an effect the other way counts as inactive or inconclusive.

Aryl hydrocarbon receptor (Homo sapiens), sequence (P35869 whole entry, looked up): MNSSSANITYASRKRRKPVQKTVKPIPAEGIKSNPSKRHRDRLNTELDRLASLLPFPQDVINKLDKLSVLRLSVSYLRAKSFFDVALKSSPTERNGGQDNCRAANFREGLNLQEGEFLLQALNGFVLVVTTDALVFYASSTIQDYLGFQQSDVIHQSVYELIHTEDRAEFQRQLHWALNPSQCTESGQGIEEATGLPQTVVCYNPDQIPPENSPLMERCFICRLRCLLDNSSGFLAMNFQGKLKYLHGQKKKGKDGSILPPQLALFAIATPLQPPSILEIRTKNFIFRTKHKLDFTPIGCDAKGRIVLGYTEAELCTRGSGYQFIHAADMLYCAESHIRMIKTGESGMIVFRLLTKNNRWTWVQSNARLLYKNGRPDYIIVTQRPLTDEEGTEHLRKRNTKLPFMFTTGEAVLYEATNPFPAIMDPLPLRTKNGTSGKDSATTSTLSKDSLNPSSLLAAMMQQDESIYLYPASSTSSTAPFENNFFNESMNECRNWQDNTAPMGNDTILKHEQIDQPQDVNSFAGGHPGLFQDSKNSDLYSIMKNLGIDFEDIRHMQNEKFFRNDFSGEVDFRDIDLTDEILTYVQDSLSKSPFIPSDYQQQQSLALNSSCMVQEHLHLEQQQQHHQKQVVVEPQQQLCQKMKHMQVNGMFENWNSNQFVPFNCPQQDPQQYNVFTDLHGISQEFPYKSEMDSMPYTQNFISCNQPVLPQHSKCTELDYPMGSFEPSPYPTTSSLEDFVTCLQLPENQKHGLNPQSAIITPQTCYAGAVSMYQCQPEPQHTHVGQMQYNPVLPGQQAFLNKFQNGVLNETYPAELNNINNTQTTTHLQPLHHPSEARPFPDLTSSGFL
Peroxisome proliferator-activated receptor gamma (Homo sapiens), sequence (P37231 whole entry, looked up): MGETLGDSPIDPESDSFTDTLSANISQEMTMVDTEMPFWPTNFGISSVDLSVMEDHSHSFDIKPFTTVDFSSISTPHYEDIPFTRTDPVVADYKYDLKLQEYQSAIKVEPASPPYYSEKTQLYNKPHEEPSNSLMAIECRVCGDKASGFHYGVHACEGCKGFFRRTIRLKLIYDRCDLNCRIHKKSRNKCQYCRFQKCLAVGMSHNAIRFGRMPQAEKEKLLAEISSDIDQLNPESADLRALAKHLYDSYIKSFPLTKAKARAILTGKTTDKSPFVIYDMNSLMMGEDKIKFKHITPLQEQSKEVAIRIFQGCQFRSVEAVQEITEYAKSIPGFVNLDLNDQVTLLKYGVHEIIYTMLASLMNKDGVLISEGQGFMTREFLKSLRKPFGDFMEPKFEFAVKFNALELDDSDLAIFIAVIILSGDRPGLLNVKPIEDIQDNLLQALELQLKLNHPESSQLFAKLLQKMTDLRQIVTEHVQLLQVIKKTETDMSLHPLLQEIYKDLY
Estrogen receptor (Homo sapiens), sequence (P03372 whole entry, looked up): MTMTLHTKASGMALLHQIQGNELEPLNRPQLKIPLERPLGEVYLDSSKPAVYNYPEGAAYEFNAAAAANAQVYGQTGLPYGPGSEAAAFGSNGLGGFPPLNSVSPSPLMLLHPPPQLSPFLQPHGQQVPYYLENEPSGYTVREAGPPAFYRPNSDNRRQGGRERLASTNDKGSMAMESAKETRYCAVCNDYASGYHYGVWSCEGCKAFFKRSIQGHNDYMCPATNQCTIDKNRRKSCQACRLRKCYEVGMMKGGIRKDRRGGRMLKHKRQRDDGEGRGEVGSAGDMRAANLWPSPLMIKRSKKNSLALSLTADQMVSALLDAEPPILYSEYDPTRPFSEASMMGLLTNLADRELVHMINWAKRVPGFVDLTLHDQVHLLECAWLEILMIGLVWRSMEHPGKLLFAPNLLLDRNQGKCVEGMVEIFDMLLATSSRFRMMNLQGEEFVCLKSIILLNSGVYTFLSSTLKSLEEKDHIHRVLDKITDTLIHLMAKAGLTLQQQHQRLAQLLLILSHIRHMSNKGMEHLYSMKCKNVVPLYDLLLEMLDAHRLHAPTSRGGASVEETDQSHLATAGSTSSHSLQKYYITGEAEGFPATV
Aromatase (Homo sapiens), sequence (P11511 whole entry, looked up): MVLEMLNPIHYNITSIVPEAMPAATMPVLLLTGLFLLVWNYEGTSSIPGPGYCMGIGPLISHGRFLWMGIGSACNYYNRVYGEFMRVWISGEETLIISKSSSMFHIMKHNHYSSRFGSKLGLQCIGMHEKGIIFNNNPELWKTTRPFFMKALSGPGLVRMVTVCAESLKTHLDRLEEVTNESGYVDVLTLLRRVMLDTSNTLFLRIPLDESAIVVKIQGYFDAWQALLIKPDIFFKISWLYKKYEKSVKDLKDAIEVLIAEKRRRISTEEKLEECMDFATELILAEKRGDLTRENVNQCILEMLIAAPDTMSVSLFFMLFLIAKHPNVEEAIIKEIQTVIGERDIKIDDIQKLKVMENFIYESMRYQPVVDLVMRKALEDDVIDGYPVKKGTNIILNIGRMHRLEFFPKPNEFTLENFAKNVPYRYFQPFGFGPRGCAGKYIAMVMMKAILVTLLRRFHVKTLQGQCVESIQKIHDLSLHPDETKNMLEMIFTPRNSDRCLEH

Turning to `Cc1cnc(C(=O)NCCc2ccc(S(=O)(=O)NC(=O)NC3CCCCC3)cc2)cn1`, the Potency result in assay [1], in assay [2], in assay [3], in [5], in [6] and in assay [7] was “inactive” each time. Besides, the Potency entry in [8], in assay [9] and in [15] was “inactive” in each case. Also, the call in assay [4], in assay [10], in [11], in [12], in assay [13] and in assay [14] was inactive. Moreover, in [16], the result was inactive.

`CCN(CC)c1ccc(C(=O)c2ccccc2C(=O)O)c(O)c1`: the Potency result (in assay [1]; in assay [2]; in assay [3]; in assay [5]; in assay [8]; with Aromatase (Homo sapiens)) was “inactive” throughout. Moreover, the Potency entry in assay [9], in assay [17] and in [18] was “inactive” each time. The compound was called inactive in [4], in assay [10], in [12], in assay [13], in [14] and in [16]. For the same compound, in [6], the Potency was 17.3 µM (active) and 43.3 µM (active).

With `CC(=O)CC(=O)Nc1ccccc1`, the Potency result (in assay [1]; in [2]; in [8]; with Aromatase (Homo sapiens); in assay [9]; in assay [17]) was “inactive” each time. The outcome in [4], in assay [10], in assay [11], in [12], in assay [14] and in assay [16] was inactive.

As to `O=c1[nH]c(=O)n([C@H]2CCCO2)cc1F`, the Potency entry (in assay [1]; in [2]; in [8]; with Aromatase (Homo sapiens); in assay [9]; in [17]) was “inactive” in each case. Further, the Potency result in assay [18] and in assay [15] was “inactive” each time. The result in [4], in assay [10], in assay [11], in [12], in assay [13] and in [14] was inactive. In addition, the outcome in assay [16] was inactive.

In the case of `C[C@H]1C[C@H]2[C@@H]3CCC4=CC(=O)C=C[C@]4(C)[C@@]3(F)[C@@H](O)C[C@]2(C)[C@@]1(O)C(=O)CO`, the Potency entry (in assay [1]; in assay [2]; in [8]; with Aromatase (Homo sapiens); in assay [9]; in [17]) was “inactive” each time. Besides, the Potency result in assay [18] and in assay [15] was “inactive” each time. Moreover, the compound was classed as inactive in [4], in assay [10], in assay [12], in assay [14] and in [16].

For `Oc1cccc2ccccc12`, the Potency result in assay [1], in assay [2], in [8] and in [15] was “inactive” throughout. In addition, the call in [4], in assay [10], in [12], in assay [13], in assay [14] and in assay [16] was inactive. The Potency in [18] is 31.4 µM (active) and 30.6 µM (active).

For `CC1=CC(=O)NS(=O)(=O)O1`, the Potency result (in assay [1]; in [2]; in assay [8]; with Aromatase (Homo sapiens); in assay [9]; in assay [17]) was “inactive” in each case. For the same compound, the Potency result in [18] is “inactive”. The compound was classed as inactive in assay [4], in assay [10], in assay [12], in assay [13], in assay [14] and in assay [16].

Turning to `O=C(O)c1cc(=O)c2c(OCC(O)COc3cccc4oc(C(=O)O)cc(=O)c34)cccc2o1`, the Potency entry (in assay [3]; in assay [5]; in assay [6]; in assay [7]; in assay [8]; with Aromatase (Homo sapiens)) was “inactive” each time. The Potency result in assay [9], in assay [17] and in [18] was “inactive” in each case. The compound was classed as inactive in assay [4], in [10], in assay [11], in [12], in assay [14] and in [16].

Take `CC(C)CC(=O)CC(C)C`: the Potency result in assay [1], in [2], in assay [8], in assay [18] and in [15] was “inactive” in each case. The outcome in [4], in [10], in assay [12], in assay [14] and in [16] was inactive.

`OCCOCCOCCO`: the Potency entry (in assay [3]; in [5]; in [6]; in assay [7]; in assay [8]; with Aromatase (Homo sapiens)) was “inactive” in each case. For the same compound, the Potency result in [9], in assay [18] and in assay [15] was “inactive” each time. Also, the compound was called inactive in [4], in assay [10], in assay [11], in assay [19], in assay [12] and in assay [13]. Besides, the outcome in [14] and in assay [16] was inactive.

For the compound `O=C(Oc1ccccc1)c1ccccc1`, the Potency entry (in assay [1]; in assay [2]; in assay [8]; with Aromatase (Homo sapiens); in assay [9]; in [18]) was “inactive” throughout. Besides, the outcome in assay [4], in assay [10], in assay [11], in assay [12], in [13] and in assay [14] was inactive. Also, in [16], the compound was classed as inactive.

`CN(C)CCC(c1ccc(Cl)cc1)c1ccccn1` (configuration not stated): the Potency in assay [1] is 48.7 µM (active) and 48.6 µM (active). Further, the Potency entry in assay [2], in assay [8], in [17] and in assay [15] was “inactive” throughout. Also, the outcome in assay [4], in assay [10], in assay [12] and in [14] was inactive.

For the compound `C#C[C@]1(O)CC[C@H]2[C@@H]3CCC4=CC(=O)CC[C@@H]4[C@H]3CC[C@@]21C`, the compound was classed as inactive in assay [4], in assay [10], in assay [11], in assay [12], in assay [13] and in assay [14]. Moreover, the compound was classed as inactive in assay [16]. Further, the Potency entry (in [7]; in assay [8]; in the assay with Aromatase (Homo sapiens); in assay [9]; in assay [17]; in assay [15]) was “inactive” throughout. Besides, the Potency in [18] was 24.3 µM (active).

For `c1ccc2c(c1)ccc1ccccc12`, the Potency result in [2], in [3], in [5], in assay [6], in assay [7] and in assay [8] was “inactive” throughout. Moreover, the Potency result (with Aromatase (Homo sapiens); in assay [9]; in assay [17]; in assay [18]; in assay [15]) was “inactive” throughout. Besides, the result in assay [4], in [10], in assay [11], in assay [12], in assay [13] and in assay [14] was inactive. For the same compound, in assay [16], the compound was classed as inactive.

The values above are taken from PubChem BioAssay (Tox21).
